Laboratory results: PubChem BioAssay (EPA / NIEHS)
Activity calls are given as the source filed them. How the source made its calls: active means hit-call score of the fitted dose curve at least 0.9, where 1 is the maximum; inactive means score below 0.9.

Legend:
[1] = ATG_CRE_CIS: Attagene CIS-FACTORIAL HepG2 Assay for human cAMP Responsive Element (CRE) binding protein 3 (AID 2282926); conditions: HepG2 CRE cis-reporter, Attagene multiplexed mRNA; actives raise or lower the signal
In short: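 Multiplexed transcription-unit reporters transfected into HepG2; 24 h dosing; RT-PCR/capillary electrophoresis fluorescence read-out; bidirectional fit vs DMSO.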

[2] = biological target: CCAAT/enhancer-binding protein beta (Homo sapiens) (UniProt P17676); assay: ATG_C_EBP_CIS: Attagene CIS-FACTORIAL HepG2 Assay for human CCAAT/Enhancer Binding Protein (C/EBP) beta (AID 2282927); conditions: HepG2 Attagene cis-factorial transcription factor reporter; actives raise or lower the signal
Sequence of CCAAT/enhancer-binding protein beta (Homo sapiens) (P17676 whole entry, looked up, the tested form may be a part): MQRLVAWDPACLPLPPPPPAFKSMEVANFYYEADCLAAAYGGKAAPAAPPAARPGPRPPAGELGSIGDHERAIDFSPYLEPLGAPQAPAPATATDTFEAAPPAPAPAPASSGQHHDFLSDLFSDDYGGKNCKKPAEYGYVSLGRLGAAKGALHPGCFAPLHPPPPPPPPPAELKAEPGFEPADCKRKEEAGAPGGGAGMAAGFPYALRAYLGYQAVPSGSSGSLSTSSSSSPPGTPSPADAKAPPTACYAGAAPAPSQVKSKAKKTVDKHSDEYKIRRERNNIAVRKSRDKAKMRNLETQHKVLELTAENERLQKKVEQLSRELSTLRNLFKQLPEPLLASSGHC
In short: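 Endogenous C/EBPb-driven reporter transcripts measured in transfected human HepG2 cells at 24 h via RT-PCR and capillary electrophoresis of labelled fragments. Activity fitted in both directions relative to DMSO baseline.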

[3] = ATG_CMV_CIS: Attagene CIS-FACTORIAL HepG2 Assay for human CMV (Internal Marker) (AID 2282928); conditions: HepG2 CMV promoter reporter, transcription factor profiling; actives raise or lower the signal;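 further: endpoint acts as a background internal control marker rather than a target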
In short: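 Endogenous transcription factor activity read in HepG2 via transfected cis-promoter reporter units. After 24 h dosing, reporter mRNA measured by RT-PCR/capillary electrophoresis; gain or loss of signal fit relative to DMSO.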

[4] = ATG_DR4_LXR_CIS: Attagene CIS-FACTORIAL HepG2 Assay for human Liver X Receptor (LXR), DR4 submotif (AID 2282929); conditions: HepG2 Attagene DR4 cis-reporter, mRNA transcription; actives raise or lower the signal
In short: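 DR4 cis-reporter in HepG2, 24 h exposure. Detection: RT-PCR, 6-FAM labelling, CE fragment analysis. Endpoint fitted bidirectionally, DMSO = baseline.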

[5] = biological target: Aryl hydrocarbon receptor (Homo sapiens) (UniProt P35869); assay: ATG_Ahr_CIS: Attagene CIS-FACTORIAL HepG2 Assay for human Aryl Hydrocarbon Receptor (Ahr) (AID 2282930); conditions: HepG2 AhR cis-factorial reporter transcription; actives raise or lower the signal
Sequence of Aryl hydrocarbon receptor (Homo sapiens) (P35869 whole entry, looked up): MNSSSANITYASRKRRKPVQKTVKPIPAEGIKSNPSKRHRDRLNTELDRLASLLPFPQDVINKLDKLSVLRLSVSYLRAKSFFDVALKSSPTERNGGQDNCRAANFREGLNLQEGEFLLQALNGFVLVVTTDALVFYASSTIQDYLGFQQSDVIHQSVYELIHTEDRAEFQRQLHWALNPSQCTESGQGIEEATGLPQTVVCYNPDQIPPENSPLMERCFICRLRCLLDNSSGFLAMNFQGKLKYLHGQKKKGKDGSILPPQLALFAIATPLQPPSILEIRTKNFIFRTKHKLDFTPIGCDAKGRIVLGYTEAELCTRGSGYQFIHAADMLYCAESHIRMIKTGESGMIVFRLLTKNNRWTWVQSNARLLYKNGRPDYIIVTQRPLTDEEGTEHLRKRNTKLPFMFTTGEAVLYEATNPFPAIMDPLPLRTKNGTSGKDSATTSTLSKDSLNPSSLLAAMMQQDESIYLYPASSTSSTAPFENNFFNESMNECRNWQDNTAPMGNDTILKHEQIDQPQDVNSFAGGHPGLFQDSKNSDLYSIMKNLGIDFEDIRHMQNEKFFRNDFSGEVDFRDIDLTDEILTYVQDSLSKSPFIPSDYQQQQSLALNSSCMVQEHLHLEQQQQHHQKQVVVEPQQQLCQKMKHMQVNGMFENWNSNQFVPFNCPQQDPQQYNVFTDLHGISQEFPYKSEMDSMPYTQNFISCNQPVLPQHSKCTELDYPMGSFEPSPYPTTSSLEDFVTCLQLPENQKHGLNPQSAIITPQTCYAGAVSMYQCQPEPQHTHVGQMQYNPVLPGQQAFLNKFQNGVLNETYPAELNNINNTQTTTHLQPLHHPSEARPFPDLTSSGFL
In short: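 Reporter mRNA levels, quantified by RT-PCR and fluorescent capillary electrophoresis, reflect endogenous AhR transcriptional activity in HepG2 cells carrying transfected cis-promoter reporter constructs. Readout at 24 h post-dose; gain or loss fitted against DMSO baseline.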

[6] = ATG_AP_1_CIS: Attagene CIS-FACTORIAL HepG2 Assay for human Activator Protein 1 (AP-1) (AID 2282931); conditions: HepG2 Attagene cis-factorial AP-1 reporter mRNA; actives raise or lower the signal
In short: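 Cis-regulated reporter units transiently expressed in HepG2 report endogenous transcription-factor activity. Signal: reporter mRNA at 24 h, via RT-PCR and fluorescent capillary electrophoresis. Endpoint derived by bidirectional fitting, DMSO as negative control.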

[7] = ATG_AP_2_CIS: Attagene CIS-FACTORIAL HepG2 Assay for human Activator Protein 2 (AP-2) (AID 2282932); conditions: HepG2 AP-2 cis-reporter, Attagene transcription factor profiling; actives raise or lower the signal
In short: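 HepG2, transient MRTU transfection, cis-regulated reporters; 24 h compound exposure; RNA isolated, RT-PCR, 6-FAM labelling, HpaI digest, CE fluorescence. DMSO = negative control/baseline, bidirectional fit.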

[8] = biological target: Retinoic acid receptor alpha (Homo sapiens) (UniProt P10276); assay: ATG_DR5_RAR_CIS: Attagene CIS-FACTORIAL HepG2 Assay for human Retinoic Acid Receptor Alpha (RARE), DR5 submotif (AID 2282934); conditions: HepG2 Attagene cis-factorial RARE DR5 reporter, mRNA; actives raise or lower the signal;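 on AC50: reporter responds to endogenous RAR alpha beta and gamma in HepG2 not RARA alone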
Sequence of Retinoic acid receptor alpha (Homo sapiens) (P10276 whole entry, looked up): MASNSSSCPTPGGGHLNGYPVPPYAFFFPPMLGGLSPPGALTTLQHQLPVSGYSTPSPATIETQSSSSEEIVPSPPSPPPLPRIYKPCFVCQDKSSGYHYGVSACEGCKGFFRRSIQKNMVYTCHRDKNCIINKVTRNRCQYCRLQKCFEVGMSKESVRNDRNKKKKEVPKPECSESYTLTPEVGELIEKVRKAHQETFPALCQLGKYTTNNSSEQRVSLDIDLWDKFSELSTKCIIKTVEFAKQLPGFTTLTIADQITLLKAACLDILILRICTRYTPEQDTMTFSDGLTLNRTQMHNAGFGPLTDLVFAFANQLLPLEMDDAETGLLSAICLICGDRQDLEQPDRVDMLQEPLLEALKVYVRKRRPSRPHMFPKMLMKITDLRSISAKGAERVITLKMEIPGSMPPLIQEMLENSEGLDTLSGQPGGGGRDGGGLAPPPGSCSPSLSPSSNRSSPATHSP
In short: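 Reporter transcripts from a DR5-regulated unit, measured via RT-PCR plus capillary electrophoresis, reflect endogenous RAR activity in transiently transfected human HepG2 liver cells. Exposure lasted 24 h; gain or loss of signal scored against DMSO.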

[9] = biological target: Transcription factor E2F1 (Homo sapiens) (UniProt Q01094); assay: ATG_E2F_CIS: Attagene CIS-FACTORIAL HepG2 Assay for human E2F Transcription Factor 1 (AID 2282935); conditions: HepG2 Attagene cis-reporter, E2F reporter RNA transcripts; actives raise or lower the signal
Sequence of Transcription factor E2F1 (Homo sapiens) (Q01094 whole entry, looked up): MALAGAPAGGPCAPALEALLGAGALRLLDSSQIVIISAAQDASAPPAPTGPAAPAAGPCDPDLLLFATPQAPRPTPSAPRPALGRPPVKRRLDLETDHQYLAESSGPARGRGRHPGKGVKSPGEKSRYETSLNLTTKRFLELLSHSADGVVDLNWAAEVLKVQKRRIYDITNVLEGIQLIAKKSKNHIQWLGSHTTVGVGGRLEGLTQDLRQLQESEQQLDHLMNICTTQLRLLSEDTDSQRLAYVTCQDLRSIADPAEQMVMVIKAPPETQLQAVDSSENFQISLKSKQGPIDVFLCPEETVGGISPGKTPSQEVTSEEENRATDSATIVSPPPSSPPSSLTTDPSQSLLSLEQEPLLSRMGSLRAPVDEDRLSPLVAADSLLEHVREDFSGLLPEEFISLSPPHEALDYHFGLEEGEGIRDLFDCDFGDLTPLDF
In short: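 Cis-element reporter mRNA induction in transiently transfected HepG2, 24 h exposure. Activity fitted in both directions relative to DMSO negative control.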

[10] = ATG_E_Box_CIS: Attagene CIS-FACTORIAL HepG2 Assay for human Enhancer Box (E-box) (AID 2282936); conditions: HepG2 E-box cis-reporter transcription, actives raise or lower the signal
In short: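 Cells: HepG2 (human liver), transient MRTU transfection. Exposure 24 h. RNA → oligo(dT) RT → PCR → 6-FAM label → HpaI → CE. Activity fitted both directions relative to DMSO.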

[11] = ATG_EGR_CIS: Attagene CIS-FACTORIAL HepG2 Assay for human Early Growth Response 1 (EGR1) (AID 2282938); conditions: HepG2 Attagene CIS-FACTORIAL EGR reporter mRNA; actives raise or lower the signal
In short: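 Endpoint derived by bidirectional fitting versus DMSO vehicle. Method: cis-promoter reporter units transfected into HepG2, 24 h dosing, RNA isolation, RT-PCR with 6-FAM primer extension and HpaI digestion, then capillary electrophoresis fluorescence detection.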

[12] = ATG_M_19_CIS: Attagene CIS-FACTORIAL HepG2 Assay for M19 Transcription Factor (Internal Marker) (AID 2282939); conditions: HepG2 Attagene CIS-FACTORIAL M19 internal marker reporter; actives raise or lower the signal
In short: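 Internal marker readout, fitted in both directions against DMSO, from HepG2 cells carrying transfected cis-element reporter constructs; RT-PCR and capillary electrophoresis of reporter mRNA after 24 h exposure.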

[13] = ATG_ERE_CIS: Attagene CIS-FACTORIAL HepG2 Assay for Estrogen Response Element (ERE) (AID 2282940); conditions: HepG2 ERE cis-reporter, Attagene RNA transcript; actives raise or lower the signal
In short: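 After 24 h compound treatment, RNA from transfected HepG2 cells was reverse-transcribed, reporter cDNA PCR-amplified, FAM-labelled, HpaI-cut and resolved by capillary electrophoresis. ERE-driven cis reporter transcripts reflect endogenous factors; gain or loss scored against DMSO.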

[14] = ATG_Ets_CIS: Attagene CIS-FACTORIAL HepG2 Assay for human Erythroblast Transformation Specific (ETS) (AID 2282941); conditions: HepG2 ETS cis-reporter transcription, actives raise or lower the signal
In short: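 Steps: transfect HepG2 with multiple reporter units; treat compound 24 h; isolate RNA, DNase-treat, reverse-transcribe; PCR-amplify, label with 6-FAM, digest with HpaI; separate by capillary electrophoresis. Activity fitted both directions versus DMSO.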

[15] = biological target: Hepatocyte nuclear factor 3-beta (Homo sapiens) (UniProt Q9Y261); assay: ATG_FoxA2_CIS: Attagene CIS-FACTORIAL HepG2 Assay for human Forkhead box A2 (FOXA2) (AID 2282942); conditions: HepG2 cis-reporter transcription factor activity, 24 h; actives raise or lower the signal
Sequence of Hepatocyte nuclear factor 3-beta (Homo sapiens) (Q9Y261 whole entry, looked up): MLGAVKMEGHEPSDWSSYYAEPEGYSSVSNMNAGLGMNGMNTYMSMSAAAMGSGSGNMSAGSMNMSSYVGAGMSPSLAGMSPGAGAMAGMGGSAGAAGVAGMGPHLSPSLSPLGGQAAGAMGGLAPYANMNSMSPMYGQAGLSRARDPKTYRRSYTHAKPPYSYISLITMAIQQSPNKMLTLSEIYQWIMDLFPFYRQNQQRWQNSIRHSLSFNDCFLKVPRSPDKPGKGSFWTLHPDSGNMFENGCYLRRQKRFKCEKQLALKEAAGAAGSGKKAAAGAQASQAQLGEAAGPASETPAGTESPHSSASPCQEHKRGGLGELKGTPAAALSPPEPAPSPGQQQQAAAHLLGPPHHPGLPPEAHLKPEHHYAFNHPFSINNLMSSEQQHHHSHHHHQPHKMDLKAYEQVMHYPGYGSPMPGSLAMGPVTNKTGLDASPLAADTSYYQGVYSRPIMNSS
In short: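 Measured: reporter mRNA induction or loss in HepG2 transiently carrying multiple cis-regulated reporter units, 24 h after dosing. Quantified by RT-PCR plus capillary electrophoresis, normalised to DMSO.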

[16] = ATG_FoxO_CIS: Attagene CIS-FACTORIAL HepG2 Assay for human Forkhead box O (FoxO) (AID 2282943); conditions: HepG2 Attagene cis-reporter, FoxO element, mRNA; actives raise or lower the signal
In short: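 Endogenous transcription factor activity read from multiplexed cis-promoter reporter transcripts in transiently transfected HepG2, 24 h after dosing. Reporter RNA measured via RT-PCR plus capillary electrophoresis of FAM-labeled products; gain or loss relative to DMSO.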

[17] = ATG_BRE_CIS: Attagene CIS-FACTORIAL HepG2 Assay for human Bone Morphogenetic Protein (BMP) Response Element (BRE) (AID 2282933); conditions: HepG2 BMP response element reporter, Attagene transcription factor profiling; actives raise or lower the signal
In short: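 Endogenous transcription factor activity read in transiently transfected HepG2 cells after 24 h chemical exposure. Bidirectional curve fitting against DMSO; readout is reporter transcript level by RT-PCR with capillary electrophoresis of labelled products.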

[18] = ATG_M_61_CIS: Attagene CIS-FACTORIAL HepG2 Assay for M61 Transcription Factor (Internal Marker) (AID 2282937); conditions: HepG2 Attagene CIS-FACTORIAL M61 internal marker reporter; actives raise or lower the signal
In short: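 Background-control endpoint: HepG2 cells with cis-regulated reporter constructs, 24 h exposure, reporter mRNA detected via fluorescent primer extension and capillary electrophoresis; values from bidirectional fitting with DMSO baseline.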

[19] = ATG_GATA_CIS: Attagene CIS-FACTORIAL HepG2 Assay for human GATA Binding Protein (AID 2282944); conditions: HepG2 GATA cis-element reporter, Attagene multiplex mRNA; actives raise or lower the signal
In short: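 Reporter transcripts from a GATA cis-regulated unit, among multiplexed reporters in transfected HepG2 cells, were measured by RT-PCR with capillary electrophoresis after 24 h dosing. Induction or loss scored relative to DMSO.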

Measured: AC50

CN(C)C(=O)Nc1ccccc1
inactive: [1] | [2] | [3] | [4] | [5] | [6] | [7] | [8] | [9] | [10] | [11] | [12] | [13] | [14] | [15] | [16]

CC1=CC(O)CC(C)(C)C1 (stereo not drawn)
inactive: [1] | [2] | [3] | [4] | [6] | [17] | [8] | [9] | [10] | [18] | [11] | [12] | [13] | [15] | [16] | [19]
active: [5] 44.9 µM

CCCCCC#CC(=O)OC
inactive: [1] | [2] | [3] | [4] | [5] | [6] | [7] | [9] | [10] | [18] | [11] | [12] | [14] | [15] | [16] | [19]

CC1=CCC(=C(C)C)CC1
active: [13] 60 µM
inactive: [1] | [2] | [3] | [4] | [5] | [6] | [17] | [9] | [10] | [18] | [11] | [12] | [14] | [15] | [16] | [19]

Cc1cc(O)c2c(c1)C(=O)c1cc(O)cc(O)c1C2=O
active: [1] 8.7 µM | [2] 12.5 µM | [4] 44.8 µM | [5] 25.3 µM | [8] 17.6 µM | [13] 0.602 µM | [14] 19.3 µM | [16] 26.2 µM
inactive: [3] | [6] | [7] | [9] | [10] | [18] | [11] | [12] | [15] | [19]

CC1=CC[C@@H](C(C)(C)O)CC1
inactive: [1] | [2] | [3] | [4] | [5] | [6] | [17] | [9] | [10] | [18] | [11] | [12] | [13] | [14] | [15] | [16] | [19]

C1CCCNCC1
inactive: [1] | [2] | [3] | [4] | [6] | [17] | [9] | [10] | [11] | [12] | [13] | [14] | [15] | [16] | [19]
active: [5] 62.5 µM

CCOC(=O)C=Cc1ccccc1
inactive: [1] | [2] | [3] | [4] | [5] | [6] | [17] | [8] | [9] | [10] | [18] | [11] | [12] | [13] | [14] | [15] | [16] | [19]

CC(=O)c1ccc(O)cc1
inactive: [1] | [2] | [3] | [4] | [5] | [6] | [7] | [9] | [10] | [18] | [11] | [12] | [14] | [15] | [16] | [19]

CCCCCCCCCOS(=O)(=O)O
active: [4] 78.7 µM | [13] 5.14 µM
inactive: [1] | [2] | [3] | [5] | [6] | [17] | [9] | [10] | [11] | [12] | [15] | [16] | [19]

OCCCO
inactive: [1] | [2] | [3] | [4] | [5] | [6] | [17] | [8] | [9] | [10] | [11] | [12] | [13] | [15] | [16] | [19]

CCOC(=O)CCCCCCCCC(=O)OCC
inactive: [1] | [2] | [3] | [4] | [5] | [6] | [17] | [8] | [9] | [10] | [11] | [12] | [14] | [15] | [16] | [19]

COc1cc(OC)c2ccc(=O)oc2c1
active: [4] 2.81 µM
inactive: [1] | [2] | [3] | [5] | [6] | [7] | [9] | [10] | [18] | [11] | [12] | [13] | [14] | [15] | [16] | [19]

COC(=O)C(C)Oc1ccc(Oc2ncc(C(F)(F)F)cc2Cl)cc1 (stereo not drawn)
active: [5] 3.09 µM | [11] 76.1 µM
inactive: [1] | [2] | [3] | [4] | [6] | [7] | [9] | [18] | [12] | [13] | [14] | [15] | [16] | [19]

CC(C)(O)C(=O)c1ccc(OCCO)cc1
inactive: [1] | [2] | [3] | [4] | [5] | [6] | [7] | [9] | [10] | [18] | [11] | [12] | [15] | [16] | [19]

CCC(=O)OC/C=C(\C)CCC=C(C)C
inactive: [1] | [2] | [3] | [4] | [5] | [6] | [17] | [9] | [10] | [18] | [11] | [12] | [13] | [14] | [15] | [16] | [19]

COc1ccc(OC)cc1
inactive: [1] | [2] | [3] | [4] | [5] | [6] | [7] | [9] | [10] | [18] | [11] | [12] | [13] | [15] | [16]
